Source: PubChem BioAssay (NCI)
Compounds without any hit were thinned out: in the full panel of roughly 83,000, 20% have a hit.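 Activity criterion: percent growth below 10, measured after cells in 96-well plates were exposed to a single compound concentration for 48 hours.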 The source made the active and inactive calls.

Experiments:
Assay in all cases: NCI-60 one-dose screen, 48 h (100 = growth as untreated, 0 = no growth, -100 = all killed)
T-47D breast = system: T-47D breast
BT-549 breast = system: BT-549 breast
MDA-MB-435 melanoma = system: MDA-MB-435 melanoma
SW-620 colon = system: SW-620 colon
MCF7 breast = system: MCF7 breast
HCT-116 colon = system: HCT-116 colon
HCC-2998 colon = system: HCC-2998 colon
KM12 colon = system: KM12 colon
MDA-MB-468 breast = system: MDA-MB-468 breast

Measured: growth

O=C(N=Nc1c(O)[nH]c2ccc(Br)cc12)c1ccc2nc(-c3ccc(Cl)cc3)[nH]c2c1
inactive: KM12 colon; 10 µM unless noted 22.4%
active: T-47D breast; 10 µM unless noted -30.7% | BT-549 breast; 10 µM unless noted 7.28% | MDA-MB-435 melanoma; 10 µM unless noted -62.4% | SW-620 colon; 10 µM unless noted -37.2% | MCF7 breast; 10 µM unless noted -22.9% | HCT-116 colon; 10 µM unless noted 8.39% | HCC-2998 colon; 10 µM unless noted -66.8%

CC(Nc1ncnc2ccc(-c3ccc4oc(N)nc4c3)cc12)c1ccccc1 (configuration not stated)
inactive: MDA-MB-435 melanoma; 10 µM unless noted 13% | HCC-2998 colon; 10 µM unless noted 41.5% | KM12 colon; 10 µM unless noted 23.6%
active: T-47D breast; 10 µM unless noted -74.3% | BT-549 breast; 10 µM unless noted -21.6% | SW-620 colon; 10 µM unless noted -66.6% | MCF7 breast; 10 µM unless noted -73.1% | HCT-116 colon; 10 µM unless noted -64.7%

Cc1nn(-c2ccccc2)c2nc(C)n(CC(=O)N/N=C/c3cccc([N+](=O)[O-])c3)c(=O)c12
inactive: T-47D breast; 10 µM unless noted 77.6% | BT-549 breast; 10 µM unless noted 82.8% | MDA-MB-435 melanoma; 10 µM unless noted 101% | SW-620 colon; 10 µM unless noted 101% | MCF7 breast; 10 µM unless noted 85.5% | HCT-116 colon; 10 µM unless noted 87.6% | HCC-2998 colon; 10 µM unless noted 116% | KM12 colon; 10 µM unless noted 101%

O=C(N/N=C/c1ccsc1)c1[nH]c2ccc(Br)cc2c1-c1ccccc1
active: T-47D breast; 10 µM unless noted -21.6% | BT-549 breast; 10 µM unless noted -86% | MDA-MB-435 melanoma; 10 µM unless noted -85.3% | SW-620 colon; 10 µM unless noted -68% | MCF7 breast; 10 µM unless noted -50.9% | HCT-116 colon; 10 µM unless noted -71% | HCC-2998 colon; 10 µM unless noted -59.4% | KM12 colon; 10 µM unless noted -49.3%

O=C(N/N=C/c1c[nH]c2ccccc12)Nc1ccc(F)c(Cl)c1
inactive: T-47D breast; 10 µM unless noted 34% | BT-549 breast; 10 µM unless noted 18.5% | SW-620 colon; 10 µM unless noted 41.3% | HCT-116 colon; 10 µM unless noted 25.5%
active: MDA-MB-435 melanoma; 10 µM unless noted 0.865% | MCF7 breast; 10 µM unless noted 9.25% | HCC-2998 colon; 10 µM unless noted 3.69% | KM12 colon; 10 µM unless noted -14.7%

C/C(=N\Nc1ccc(C(=O)O)cc1)c1cnn(-c2cc(=O)[nH]c3ccc(C)cc23)c1C
inactive: T-47D breast; 10 µM unless noted 98.9% | BT-549 breast; 10 µM unless noted 88.4% | MDA-MB-435 melanoma; 10 µM unless noted 101% | SW-620 colon; 10 µM unless noted 110% | MCF7 breast; 10 µM unless noted 90.4% | HCT-116 colon; 10 µM unless noted 95.2% | HCC-2998 colon; 10 µM unless noted 108% | KM12 colon; 10 µM unless noted 99.9%

O=C(CSc1nc2sc3c(c2c(=O)n1-c1ccc(Cl)cc1)CCCC3)NNC(=O)c1ccc(F)cc1
inactive: T-47D breast; 10 µM unless noted 74% | BT-549 breast; 10 µM unless noted 67.3% | MDA-MB-435 melanoma; 10 µM unless noted 98.2% | SW-620 colon; 10 µM unless noted 91% | MCF7 breast; 10 µM unless noted 61.9% | HCT-116 colon; 10 µM unless noted 78.3% | HCC-2998 colon; 10 µM unless noted 113% | KM12 colon; 10 µM unless noted 101%

CN1C(=O)/C(=C/c2ccco2)S/C1=N/c1nccs1
inactive: T-47D breast; 10 µM unless noted 65.9% | BT-549 breast; 10 µM unless noted 112% | MDA-MB-435 melanoma; 10 µM unless noted 107% | SW-620 colon; 10 µM unless noted 106% | MCF7 breast; 10 µM unless noted 33.7% | HCT-116 colon; 10 µM unless noted 95.2% | HCC-2998 colon; 10 µM unless noted 107% | KM12 colon; 10 µM unless noted 98%

CC/C(=C(/c1ccc(O)cc1)c1ccc(OCCN(C)C(=O)CCOCCNC(=O)Cc2ccc3c(c2)CN([C@@H]2CCC(=O)NC2=O)C3=O)cc1)c1ccccc1
active: BT-549 breast; 1 µM -12.9% | BT-549 breast; 10 µM -25.9% | MDA-MB-468 breast; 1 µM -2.35% | MDA-MB-468 breast; 10 µM -18.2%
inactive: T-47D breast; 1 µM 20.9% | T-47D breast; 10 µM 25% | MDA-MB-435 melanoma; 1 µM 104% | MDA-MB-435 melanoma; 10 µM 85% | SW-620 colon; 1 µM 70.6% | SW-620 colon; 10 µM 36% | MCF7 breast; 1 µM 34.7% | MCF7 breast; 10 µM 31.5% | HCT-116 colon; 1 µM 100% | HCT-116 colon; 10 µM 92.4% | HCC-2998 colon; 1 µM 97.3% | HCC-2998 colon; 10 µM 78.3% | KM12 colon; 1 µM 95.3% | KM12 colon; 10 µM 66.7%

Clc1ccc2c(NCCNC34CC5CC(CC(C5)C3)C4)ccnc2c1
active: T-47D breast; 10 µM unless noted -47.2% | BT-549 breast; 10 µM unless noted -86.5% | MDA-MB-435 melanoma; 10 µM unless noted -72.3% | SW-620 colon; 10 µM unless noted -47.1% | MCF7 breast; 10 µM unless noted -78.7% | HCT-116 colon; 10 µM unless noted -40.1% | HCC-2998 colon; 10 µM unless noted -89.5% | KM12 colon; 10 µM unless noted -96.8%

CCCCNC(=S)Nc1ccc(OCc2nc3ccc(Cl)cc3[nH]2)cc1
inactive: T-47D breast; 10 µM unless noted 22.2% | BT-549 breast; 10 µM unless noted 31.7% | MDA-MB-435 melanoma; 10 µM unless noted 29.4% | SW-620 colon; 10 µM unless noted 21.8% | HCT-116 colon; 10 µM unless noted 11.2% | KM12 colon; 10 µM unless noted 29.3%
active: MCF7 breast; 10 µM unless noted 6.29% | HCC-2998 colon; 10 µM unless noted 3.65%

CCc1ccccc1-c1nc(CN[C@@H]2C[C@@H]3C[C@H]([C@H]2C)C3(C)C)c(C)o1
active: T-47D breast; 10 µM unless noted -60.3% | BT-549 breast; 10 µM unless noted -89.7% | MDA-MB-435 melanoma; 10 µM unless noted -79.5% | SW-620 colon; 10 µM unless noted -43.5% | MCF7 breast; 10 µM unless noted -84.4% | HCT-116 colon; 10 µM unless noted -82.4% | HCC-2998 colon; 10 µM unless noted -83.9% | KM12 colon; 10 µM unless noted -87.4%

CCOc1ccccc1[C@H]1C(C(=O)c2ccc(Cl)cc2)C2(N[C@@H]1c1ccccc1)C(=O)Nc1ccc(Cl)cc12 (some centres not stated)
inactive: T-47D breast; 10 µM unless noted 19.9% | MDA-MB-435 melanoma; 10 µM unless noted 24.1% | SW-620 colon; 10 µM unless noted 38.1% | HCT-116 colon; 10 µM unless noted 11.1% | HCC-2998 colon; 10 µM unless noted 20.4% | KM12 colon; 10 µM unless noted 24.2%
active: BT-549 breast; 10 µM unless noted 9.4% | MCF7 breast; 10 µM unless noted 5.27%

CC/C(=C(/c1ccc(O)cc1)c1ccc(OCCN(C)C(=O)COCCOCCNC(=O)c2ccc3c(c2)CN([C@@H]2CCC(=O)NC2=O)C3=O)cc1)c1ccccc1
active: BT-549 breast; 1 µM 5.04% | MDA-MB-468 breast; 1 µM 5.9% | MDA-MB-468 breast; 10 µM -23.9%
inactive: T-47D breast; 1 µM 28.6% | T-47D breast; 10 µM 33.4% | BT-549 breast; 10 µM 43.1% | MDA-MB-435 melanoma; 1 µM 101% | MDA-MB-435 melanoma; 10 µM 97% | SW-620 colon; 1 µM 81.5% | SW-620 colon; 10 µM 60.6% | MCF7 breast; 1 µM 26.3% | MCF7 breast; 10 µM 18.9% | HCT-116 colon; 1 µM 97.9% | HCT-116 colon; 10 µM 102% | HCC-2998 colon; 1 µM 97.6% | HCC-2998 colon; 10 µM 82.8% | KM12 colon; 1 µM 98.9% | KM12 colon; 10 µM 95.5%
